# Compounds without any hit were thinned out: in the full panel of roughly 83,000, 20% have a hit.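 Step 1: grow cells in 96-well plates. Step 2: add test compound at a single concentration. Step 3: incubate 48 h. Step 4: record percent growth.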 Unmarked numbers belong to inactive results. Calls of active or inactive are those of the source. Rule for the calls: active = growth percent below 10; inactive = the rest.
# Experiments:
# Experiment in all cases: NCI-60 one-dose screen, 48 h (100 = growth as untreated, 0 = no growth, -100 = all killed)
# Conditions in all cases: 10 µM unless noted
# SR leukemia = test system: SR leukemia
# RPMI-8226 leukemia = test system: RPMI-8226 leukemia
# OVCAR-8 ovarian = test system: OVCAR-8 ovarian
# OVCAR-5 ovarian = test system: OVCAR-5 ovarian
# OVCAR-4 ovarian = test system: OVCAR-4 ovarian
# SK-OV-3 ovarian = test system: SK-OV-3 ovarian
# IGROV1 ovarian = test system: IGROV1 ovarian
# OVCAR-3 ovarian = test system: OVCAR-3 ovarian
# HS 578T breast = test system: HS 578T breast
# NCI/ADR-RES ovarian = test system: NCI/ADR-RES ovarian
# T-47D breast = test system: T-47D breast
# BT-549 breast = test system: BT-549 breast
# MDA-MB-435 melanoma = test system: MDA-MB-435 melanoma
# SW-620 colon = test system: SW-620 colon
# MCF7 breast = test system: MCF7 breast
# HCT-116 colon = test system: HCT-116 colon
# HCC-2998 colon = test system: HCC-2998 colon
# KM12 colon = test system: KM12 colon
SMILES,growth (SR leukemia),growth (RPMI-8226 leukemia),growth (OVCAR-8 ovarian),growth (OVCAR-5 ovarian),growth (OVCAR-4 ovarian),growth (SK-OV-3 ovarian),growth (IGROV1 ovarian),growth (OVCAR-3 ovarian),growth (HS 578T breast),growth (NCI/ADR-RES ovarian),growth (T-47D breast),growth (BT-549 breast),growth (MDA-MB-435 melanoma),growth (SW-620 colon),growth (MCF7 breast),growth (HCT-116 colon),growth (HCC-2998 colon),growth (KM12 colon)
COc1cccc(-c2nn(-c3ccccc3)cc2-c2ccnc(NCCCNC(=O)c3ccc(F)cc3)c2)c1,-14.2% (active),38.2%,45.9%,85.4%,42.1%,48.2%,47.5%,37.7%,61.4%,14.4%,-0.248% (active),29.8%,-16.7% (active),33%,18.6%,13.1%,40.2%,18.7%
FC(F)(F)c1cc(Nc2ccc3cc(OCCCN4CCOCC4)ccc3n2)ccc1Cl,-12.3% (active),7.22% (active),31.3%,59.1%,48.6%,58.3%,54.3%,48.1%,6.22% (active),44.9%,26%,87.9%,35%,-13.7% (active),6.85% (active),14.5%,-18.5% (active),16.7%
Cc1nn(-c2ccccc2)c2nc3c(c(-c4ccc(Cl)cc4)c12)CNC1(CCSCC1)N3,96.8%,109%,105%,98.2%,98.9%,98.9%,99.1%,104%,99.8%,97.3%,84.3%,109%,99.8%,92.8%,93%,90.7%,101%,98.3%
COC(=O)[C@]12CC[C@@H](C)[C@H](C)[C@@H]1C1=CC[C@@H]3[C@@]4(C)C(C=O)=C[C@@](C)(COC(C)=O)[C@@H]4[C@H](O)C[C@@]3(C)[C@]1(C)CC2,-26.2% (active),-17% (active),-0.958% (active),-28.3% (active),9.81% (active),6.14% (active),2.81% (active),-85.7% (active),-18.3% (active),2.88% (active),-18.5% (active),-19.8% (active),-24.3% (active),-59.4% (active),-11.7% (active),-76.8% (active),-71% (active),-27.5% (active)
Cc1cc(Cl)nc(NCc2cc(Nc3ccnc4cc(Cl)ccc34)ccc2F)n1,-7.84% (active),33.1%,50.6%,107%,9.24% (active),85.1%,64.7%,53.4%,66.7%,50.3%,25.4%,65.5%,41.2%,43.9%,17.4%,23.7%,73.1%,79.9%
COC(=O)[C@]12CC[C@@H](C)[C@H](C)[C@@H]1C1=CC[C@@H]3[C@@]4(C)C(C=O)=C[C@@](C)(COS(C)(=O)=O)[C@@H]4C(=O)C[C@@]3(C)[C@]1(C)CC2,24.9%,23.4%,44.6%,67.1%,37.7%,66.4%,52.1%,31.4%,62.3%,38.6%,33%,42.9%,62.3%,35.9%,18.3%,5.35% (active),43.4%,23.1%
Cc1cccc(Cc2cnc(NC(=O)/C=C/c3ccco3)s2)c1,13.7%,27.9%,13.7%,39.1%,55.6%,33%,22.2%,-2.76% (active),14.8%,-24.6% (active),37.2%,25.8%,-30.7% (active),24.9%,14.9%,18.1%,6.44% (active),13.3%
CCn1c(C)nc2cc(C(N)=O)ccc21,104%,80.9%,96.2%,92.6%,98.2%,105%,109%,105%,108%,97%,113%,111%,131%,100%,91.5%,94.6%,96.9%,107%
N#C/C(=C\c1ccc(Br)cc1)n1nnc2cc(F)c(F)cc21,6.06% (active),0% (active),8.14% (active),3.24% (active),29.8%,62.5%,6.79% (active),2.19% (active),56.1%,1.66% (active),-1.87% (active),22.2%,4.75% (active),13.2%,14%,15.3%,40%,10.3%
Cc1ccc(Cc2cnc(NC(=O)c3ccc4noc(-c5ccccc5)c4c3)s2)cc1,85%,79.3%,89.1%,105%,86.4%,108%,96.3%,107%,95.7%,92.5%,78.7%,99.6%,85.8%,89.1%,69.8%,86.7%,99.7%,91.3%
C=CCOC1=CC(=O)c2ccccc2C1=O,9.62% (active),92.7%,57.2%,110%,42.1%,109%,85.5%,-13.4% (active),81.7%,60.1%,54.2%,95.4%,-67.5% (active),33.2%,-2.95% (active),8.07% (active),98%,87.8%
Cc1c(O)cc(-c2cnc(N/N=C\c3ccc(Cl)cc3)s2)c(O)c1C,58.3%,41.5%,60.7%,102%,61.7%,104%,83.5%,90.3%,77.6%,80.5%,-11.2% (active),67.3%,97.5%,107%,71.1%,94.6%,111%,86.5%
Cc1cc(NCc2cc(Nc3ccnc4cc(Cl)ccc34)ccc2F)nc(N2CCN(C)CC2)n1,-14.4% (active),-23.9% (active),12.1%,9.47% (active),18.7%,29.5%,8.72% (active),-17.4% (active),-7.51% (active),16.8%,-42.4% (active),28.2%,-96.7% (active),0.137% (active),1.13% (active),0.262% (active),-35.2% (active),14.4%
COc1ccc(NC(=O)c2nc(-c3cc(OC)c(OC)c(OC)c3)n(-c3cccc4ccccc34)n2)cc1OC,33.1%,11.6%,52.5%,56.1%,45.5%,38.3%,22.9%,27.7%,23.4%,35.2%,50.3%,46.3%,47.4%,61.5%,26.2%,25.9%,47.4%,41.3%
COc1cc(/C=C/C(=O)c2ccc(Nc3nc(Nc4ccc(F)cc4)nc(Nc4ccc(Cl)cc4)n3)cc2)cc(OC)c1OC,-5.99% (active),-47.5% (active),31.7%,81.3%,31.8%,105%,54.8%,190%,59.1%,38.9%,61.9%,54.8%,69.3%,35.3%,28.5%,22.9%,-1.48% (active),56%
Cc1cc(NCc2cc(Nc3ccnc4cc(Cl)ccc34)ccc2F)nc(N2CCN(c3ccccc3)CC2)n1,-24.6% (active),42.8%,58.8%,92.6%,46.2%,55.1%,41.6%,5.88% (active),47.9%,56.5%,24.5%,70.1%,38.8%,46.1%,23.9%,1.74% (active),28.2%,69.2%
N/C(=N\c1nc2ccccc2s1)NC(=O)Nc1cccc(Cl)c1,14.8%,41.6%,47.7%,67.5%,62.3%,41.9%,35.5%,15.8%,17.5%,11.8%,42.6%,42.8%,1.08% (active),31.9%,21.2%,16%,73%,22.9%

# From PubChem BioAssay (NCI)
